Assay results as given in the supplement of paper PMC10849652.
Targets with a hit are over-represented here; the source holds about 7,900 in all. About 0.6% of all pairs of compound and target were hits. Unmarked numbers belong to inactive results.

What was measured:
Assay in all cases: log2 fold change, soluble protein after heating vs DMSO (PISA); higher = thermal stabilisation; K562 cells, 10 uM, 30 min; active = over 0.2 and 3.5 SD of the protein, either way, in both replicates (recomputed)
erlotinib = compound: C#Cc1cccc(Nc2ncnc3cc(OCCOC)c(OCCOC)cc23)c1 [erlotinib]
How it was run: (§1)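 Values are thermal stability changes relative to control samples and are taken from duplicates. They are stated as log2 fold changes. Before quantification by TMTpro 16plex LC-MS/MS with equalised channel sums, K562 cells at 2×10^6 cells/mL were treated with 10 μM compound for 30 min, heated in aliquots for 3 min across 48°C-58°C, pooled, extracted in PBS with 0.5% NP-40 at 4°C, and centrifuged at 21,000xg for 90 min to give the soluble supernatant.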

[1] = compound: C/C(=N\NC(=O)C1=CC(=CC=C1)S(=O)(=O)N2CCOCC2)/C3=C(C=CC(=C3)Cl)O
How it was run: as §1

[2] = compound: C1=CC(=C(C=C1Cl)C2=NC3=NC=CN=C3C(=N2)NC4=CC=NC=C4)F
How it was run: as §1

[3] = compound: C1=CC(=CC=C1C2=NC3=C(N2)C=C(C=C3)C(=O)N)OC4=CC=C(C=C4)Cl
How it was run: as §1

[4] = compound: C1=CC2=C(C=CC(=C2)/C=C\3/C(=O)NC(=NCC4=CC=CS4)S3)N=C1
How it was run: as §1

[5] = compound: C1=CC2=NC=CN=C2C=C1/C=C/3\C(=O)NC(=O)S3
How it was run: as §1

[6] = compound: C1=CC=C(C=C1)C2=NC(=C(N2)C3=CC=NC=C3)C4=CC(=C(C=C4)Cl)O
How it was run: as §1

[7] = compound: C1=CC=C2C(=C1)C3=NNC4=CC=CC(=C43)C2=O
How it was run: as §1

[8] = compound: C1CCN(C1)C(=O)NC2=CC=CC(=C2)NC3=NC=C(C(=N3)NCCC4=CN=CN4)Br
How it was run: as §1

[9] = compound: C1CN(CCC1(CC2=CC=C(C=C2)Cl)N)C3=NC=NC4=C3C=CN4
How it was run: as §1

IRAK-1-4 Inhibitor I = compound: C1COCCN1CCN2C3=CC=CC=C3N=C2NC(=O)C4=CC(=CC=C4)[N+](=O)[O-] [IRAK-1-4 Inhibitor I]
How it was run: as §1

ibrutinib = compound: C=CC(=O)N1CCC[C@@H](n2nc(-c3ccc(Oc4ccccc4)cc3)c3c(N)ncnc32)C1 [ibrutinib]
How it was run: as §1

[10] = compound: CC(=O)c1cnc2ccc(-c3cc(Cl)c(O)c(Cl)c3)nc2c1N[C@H]1CC[C@H](CN(C)C)CC1
How it was run: as §1

ralimetinib = compound: CC(C)(C)Cn1c(N)nc2ccc(-c3[nH]c(C(C)(C)C)nc3-c3ccc(F)cc3)nc21 [ralimetinib]
How it was run: as §1

[11] = compound: CC(C)(O)CC(=O)NCCn1ccc2ncnc(Nc3ccc(Oc4cccc(C(F)(F)F)c4)c(Cl)c3)c21
How it was run: as §1

[12] = compound: CC(C)C1=C2N=C(C=C(N2N=C1)NCC3=CC=CC=C3)NCCCCCCN
How it was run: as §1

[13] = compound: CC(C)C[C@@H](C=O)NC(=O)[C@H](CC(C)C)NC(=O)[C@H](CC(C)C)NC(=O)OCc1ccccc1
How it was run: as §1

pinometostat = compound: CC(C)N(C[C@H]1O[C@@H](n2cnc3c(N)ncnc32)[C@H](O)[C@@H]1O)[C@H]1C[C@@H](CCc2nc3cc(C(C)(C)C)ccc3[nH]2)C1 [pinometostat]
How it was run: as §1

[14] = compound: CC1=C(C(CC(=O)N1)C2=CC=C(C=C2)C(F)(F)F)C(=O)NC3=C(C=C4C(=C3)C=NN4)F
How it was run: as §1

[15] = compound: CC1=C(C2=C(C=C1)C(=O)C3=CC=CC=C3N2CCCN)C
How it was run: as §1

UniProt Q96FC9, sequence (Q96FC9 whole entry, looked up): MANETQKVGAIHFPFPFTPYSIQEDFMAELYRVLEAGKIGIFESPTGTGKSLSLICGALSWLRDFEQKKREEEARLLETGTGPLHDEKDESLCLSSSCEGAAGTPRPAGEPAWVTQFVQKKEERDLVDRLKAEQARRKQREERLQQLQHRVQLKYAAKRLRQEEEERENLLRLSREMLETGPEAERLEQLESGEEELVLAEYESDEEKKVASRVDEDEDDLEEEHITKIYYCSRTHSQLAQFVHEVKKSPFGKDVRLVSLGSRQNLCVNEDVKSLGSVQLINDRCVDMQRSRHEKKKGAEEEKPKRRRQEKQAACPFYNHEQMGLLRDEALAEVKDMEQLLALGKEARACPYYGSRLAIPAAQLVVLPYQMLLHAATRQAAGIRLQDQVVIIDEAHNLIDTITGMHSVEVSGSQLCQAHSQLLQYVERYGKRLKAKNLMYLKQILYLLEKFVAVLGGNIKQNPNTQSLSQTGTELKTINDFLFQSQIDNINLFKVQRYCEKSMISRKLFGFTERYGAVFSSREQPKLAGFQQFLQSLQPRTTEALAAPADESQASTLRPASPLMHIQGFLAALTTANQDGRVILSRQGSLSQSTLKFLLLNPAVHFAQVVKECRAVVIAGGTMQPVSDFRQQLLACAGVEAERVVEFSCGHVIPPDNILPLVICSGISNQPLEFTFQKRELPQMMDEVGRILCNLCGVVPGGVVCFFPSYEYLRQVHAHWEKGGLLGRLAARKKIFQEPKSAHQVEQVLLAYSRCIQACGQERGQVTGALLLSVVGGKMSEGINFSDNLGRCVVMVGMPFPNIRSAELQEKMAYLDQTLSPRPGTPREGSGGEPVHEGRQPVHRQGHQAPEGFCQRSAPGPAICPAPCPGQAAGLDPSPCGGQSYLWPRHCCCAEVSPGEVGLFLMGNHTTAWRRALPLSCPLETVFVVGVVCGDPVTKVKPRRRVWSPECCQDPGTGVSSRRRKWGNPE
UniProt P12259, sequence (P12259 whole entry, looked up): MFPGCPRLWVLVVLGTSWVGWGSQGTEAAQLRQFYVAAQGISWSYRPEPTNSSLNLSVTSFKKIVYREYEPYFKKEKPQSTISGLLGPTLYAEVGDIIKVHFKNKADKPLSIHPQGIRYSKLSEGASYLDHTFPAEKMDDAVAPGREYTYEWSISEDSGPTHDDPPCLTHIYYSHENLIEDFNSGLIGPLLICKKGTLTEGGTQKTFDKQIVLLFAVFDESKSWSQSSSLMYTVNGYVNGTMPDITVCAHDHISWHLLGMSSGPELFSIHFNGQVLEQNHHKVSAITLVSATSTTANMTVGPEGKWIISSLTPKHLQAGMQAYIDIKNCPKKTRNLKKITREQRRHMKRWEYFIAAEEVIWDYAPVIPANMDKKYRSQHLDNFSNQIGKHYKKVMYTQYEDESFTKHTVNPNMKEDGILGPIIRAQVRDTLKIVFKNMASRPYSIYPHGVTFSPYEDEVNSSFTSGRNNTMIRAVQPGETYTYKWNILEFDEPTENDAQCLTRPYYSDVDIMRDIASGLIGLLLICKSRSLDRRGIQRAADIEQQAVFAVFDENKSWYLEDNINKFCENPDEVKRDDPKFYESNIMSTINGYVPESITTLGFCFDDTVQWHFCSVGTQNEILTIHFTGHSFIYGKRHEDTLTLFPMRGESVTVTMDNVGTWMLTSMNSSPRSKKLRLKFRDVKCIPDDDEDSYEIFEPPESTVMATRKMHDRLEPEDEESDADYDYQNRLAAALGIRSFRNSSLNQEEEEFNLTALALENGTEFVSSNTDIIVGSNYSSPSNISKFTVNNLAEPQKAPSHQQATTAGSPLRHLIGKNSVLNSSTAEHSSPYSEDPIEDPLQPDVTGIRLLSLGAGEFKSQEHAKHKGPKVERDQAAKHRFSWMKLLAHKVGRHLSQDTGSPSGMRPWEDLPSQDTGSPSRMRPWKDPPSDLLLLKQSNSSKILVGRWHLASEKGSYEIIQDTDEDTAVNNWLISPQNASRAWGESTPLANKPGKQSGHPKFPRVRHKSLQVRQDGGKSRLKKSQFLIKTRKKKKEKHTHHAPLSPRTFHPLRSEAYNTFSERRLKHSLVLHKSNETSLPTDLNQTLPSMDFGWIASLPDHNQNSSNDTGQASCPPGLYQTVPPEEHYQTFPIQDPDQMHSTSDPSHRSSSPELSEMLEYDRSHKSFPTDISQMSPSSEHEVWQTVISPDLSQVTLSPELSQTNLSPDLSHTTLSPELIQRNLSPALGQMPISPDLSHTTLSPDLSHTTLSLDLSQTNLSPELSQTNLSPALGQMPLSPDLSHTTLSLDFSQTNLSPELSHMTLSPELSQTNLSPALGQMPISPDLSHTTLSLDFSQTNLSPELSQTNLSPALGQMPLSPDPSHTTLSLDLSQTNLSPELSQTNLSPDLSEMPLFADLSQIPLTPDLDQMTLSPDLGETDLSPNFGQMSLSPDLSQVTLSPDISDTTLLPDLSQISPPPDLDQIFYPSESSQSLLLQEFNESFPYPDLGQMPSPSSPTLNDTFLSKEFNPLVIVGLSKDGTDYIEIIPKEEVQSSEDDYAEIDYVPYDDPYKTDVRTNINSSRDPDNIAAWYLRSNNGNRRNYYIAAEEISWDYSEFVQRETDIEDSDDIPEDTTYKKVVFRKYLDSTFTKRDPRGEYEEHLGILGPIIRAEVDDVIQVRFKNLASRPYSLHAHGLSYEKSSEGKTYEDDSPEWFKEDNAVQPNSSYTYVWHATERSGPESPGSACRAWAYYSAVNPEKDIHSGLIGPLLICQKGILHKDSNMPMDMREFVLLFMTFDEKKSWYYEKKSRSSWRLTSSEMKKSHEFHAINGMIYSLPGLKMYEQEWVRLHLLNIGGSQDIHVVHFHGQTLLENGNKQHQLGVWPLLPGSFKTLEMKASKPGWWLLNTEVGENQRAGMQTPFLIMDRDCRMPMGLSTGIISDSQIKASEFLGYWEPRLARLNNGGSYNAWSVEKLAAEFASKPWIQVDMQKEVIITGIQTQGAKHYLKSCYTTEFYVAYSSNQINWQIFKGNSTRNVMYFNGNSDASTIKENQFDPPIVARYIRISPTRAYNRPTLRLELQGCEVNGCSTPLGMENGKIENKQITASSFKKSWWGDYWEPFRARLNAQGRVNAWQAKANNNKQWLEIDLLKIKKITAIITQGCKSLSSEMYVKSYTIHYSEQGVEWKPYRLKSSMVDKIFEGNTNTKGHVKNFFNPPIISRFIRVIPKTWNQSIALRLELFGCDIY
UniProt P60842, sequence (P60842 whole entry, looked up): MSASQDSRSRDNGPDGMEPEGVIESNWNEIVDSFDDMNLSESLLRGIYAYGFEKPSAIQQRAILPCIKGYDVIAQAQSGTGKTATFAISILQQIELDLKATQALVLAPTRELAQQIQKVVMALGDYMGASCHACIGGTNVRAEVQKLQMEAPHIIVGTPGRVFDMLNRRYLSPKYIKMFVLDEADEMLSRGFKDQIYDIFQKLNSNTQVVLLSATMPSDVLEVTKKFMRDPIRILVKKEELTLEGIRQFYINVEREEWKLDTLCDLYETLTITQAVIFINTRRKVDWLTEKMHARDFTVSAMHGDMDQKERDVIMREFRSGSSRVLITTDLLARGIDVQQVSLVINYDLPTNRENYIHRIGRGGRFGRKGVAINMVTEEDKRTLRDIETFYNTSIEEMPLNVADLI
UniProt O75822, sequence (O75822 whole entry, looked up): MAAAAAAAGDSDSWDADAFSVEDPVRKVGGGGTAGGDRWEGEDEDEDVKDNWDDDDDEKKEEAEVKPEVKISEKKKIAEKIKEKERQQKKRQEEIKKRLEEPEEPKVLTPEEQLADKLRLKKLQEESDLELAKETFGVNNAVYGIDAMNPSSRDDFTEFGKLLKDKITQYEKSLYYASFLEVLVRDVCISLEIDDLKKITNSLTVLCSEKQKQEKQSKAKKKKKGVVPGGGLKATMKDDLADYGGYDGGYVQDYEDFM
UniProt Q9H777, sequence (Q9H777 whole entry, looked up): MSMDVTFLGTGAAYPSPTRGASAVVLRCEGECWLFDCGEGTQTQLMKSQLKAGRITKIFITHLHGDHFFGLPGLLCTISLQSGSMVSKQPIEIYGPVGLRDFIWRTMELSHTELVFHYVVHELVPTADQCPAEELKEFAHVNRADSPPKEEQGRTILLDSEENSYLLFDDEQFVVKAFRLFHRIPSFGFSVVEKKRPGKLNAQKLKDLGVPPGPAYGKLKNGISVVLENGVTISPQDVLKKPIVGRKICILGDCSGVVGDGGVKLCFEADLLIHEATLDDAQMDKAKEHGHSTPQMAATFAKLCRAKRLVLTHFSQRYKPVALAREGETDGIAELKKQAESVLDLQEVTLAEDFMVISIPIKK
UniProt Q9BQI3, sequence (Q9BQI3 whole entry, looked up): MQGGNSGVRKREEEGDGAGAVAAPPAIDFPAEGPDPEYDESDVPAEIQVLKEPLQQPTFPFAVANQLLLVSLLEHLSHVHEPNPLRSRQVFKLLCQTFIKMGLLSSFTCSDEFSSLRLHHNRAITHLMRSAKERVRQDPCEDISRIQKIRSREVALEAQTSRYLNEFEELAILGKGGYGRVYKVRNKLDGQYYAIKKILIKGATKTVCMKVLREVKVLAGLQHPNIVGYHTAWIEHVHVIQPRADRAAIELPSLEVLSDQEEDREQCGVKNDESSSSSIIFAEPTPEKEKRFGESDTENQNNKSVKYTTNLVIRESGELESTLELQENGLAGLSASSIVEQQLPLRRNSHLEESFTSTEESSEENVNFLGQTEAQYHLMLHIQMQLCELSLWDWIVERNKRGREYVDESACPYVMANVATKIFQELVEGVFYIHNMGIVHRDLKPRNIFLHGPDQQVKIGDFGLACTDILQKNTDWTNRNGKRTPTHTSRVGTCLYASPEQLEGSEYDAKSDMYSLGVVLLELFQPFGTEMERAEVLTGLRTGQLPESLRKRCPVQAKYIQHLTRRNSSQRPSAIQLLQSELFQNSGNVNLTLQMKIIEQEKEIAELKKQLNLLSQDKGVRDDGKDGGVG

Row | Target | log2 fold change (erlotinib) | log2 fold change [1] | log2 fold change [2] | log2 fold change [3] | log2 fold change [4] | log2 fold change [5] | log2 fold change [6] | log2 fold change [7] | log2 fold change [8] | log2 fold change [9] | log2 fold change (IRAK-1-4 Inhibitor I) | log2 fold change (ibrutinib) | log2 fold change [10] | log2 fold change (ralimetinib) | log2 fold change [11] | log2 fold change [12] | log2 fold change [13] | log2 fold change (pinometostat) | log2 fold change [14] | log2 fold change [15]
1 | ECPAS (UniProt Q5VYK3) | 0.058 | 0.087 | 0.001 | -0.06 | 0.042 | 0.009 | 0.048 | -0.01 | -0.028 | -0.018 | -0.117 | -0.09 | 0.009 | 0.082 | -0.139 | -0.094 | 0.564 (active) | 0.055 | 0.021 | 0.092
2 | EIF4G3 isoform 3 (UniProt O43432) | 0.047 | 0.01 | – | -0.083 | 0.041 | -0.046 | -0.028 | 0.071 | -0.049 | -0.125 | 0.012 | 0 | -0.074 | -0.003 | – | -0.079 | 0.017 | 0.079 | -0.227 | 0.03
3 | DEGS1 (UniProt O15121) | -0.075 | 0.076 | -0.113 | 0.145 | 0.049 | -0.003 | – | -0.096 | -0.245 | 0.32 | – | 0.049 | 0.066 | – | 0.013 | 0.074 | – | – | -0.118 | 0.197
4 | DOLPP1 (UniProt Q86YN1) | 0.049 | 0.039 | – | 0.009 | -0.165 | 0.074 | 0.17 | 0.011 | -0.088 | 0.001 | 0.008 | -0.017 | -0.19 | -0.128 | – | -0.045 | -0.154 | -0.056 | 0.016 | 0.036
5 | DHX36 (UniProt Q9H2U1) | -0.089 | 0.013 | -0.08 | 0.031 | -0.072 | 0.011 | 0.044 | -0.023 | 0.047 | -0.066 | -0.053 | 0.014 | 0.001 | 0.111 | 0.009 | -0.025 | 0.056 | 0.153 | 0.031 | -0.206
6 | EOGT (UniProt Q5NDL2) | -0.058 | -0.018 | -0.032 | 0.002 | -0.026 | -0.016 | -0.032 | 0.032 | 0.004 | 0.04 | -0.002 | 0.005 | 0.006 | -0.036 | 0.016 | -0.024 | 0.026 | 0.075 | 0.002 | 0.003
7 | ESS2 (UniProt Q96DF8) | -0.057 | -0.05 | -0.013 | 0.046 | -0.083 | 0.04 | -0.055 | -0.071 | -0.008 | 0.096 | 0.032 | 0.025 | 0.031 | -0.009 | 0.013 | 0.002 | 0.136 | 0.056 | 0.099 | -0.021
8 | F5 (UniProt P12259) | -0.122 | 0 | -0.002 | 0.061 | -0.096 | -0.054 | -0.018 | -0.064 | 0 | 0.052 | 0.006 | 0.064 | 0.003 | -0.042 | 0.168 | -0.088 | 0.001 | -0.016 | -0.017 | -0.129
9 | DPP8 (UniProt Q6V1X1) | 0.093 | 0.088 | 0.067 | 0 | 0.134 | 0.018 | -0.067 | -0.011 | -0.003 | 0.008 | 0.002 | -0.001 | -0.035 | -0.046 | -0.005 | 0.059 | 0.015 | -0.018 | 0.004 | 0.12
10 | EIF2AK1 (UniProt Q9BQI3) | -0.002 | 0.006 | -0.042 | 0 | -0.029 | -0.114 | -0.029 | 0.021 | -0.007 | 0.012 | -0.016 | 0.018 | 0.035 | -0.011 | 0.056 | 0.023 | 0.279 (active) | 0.031 | – | -0.114
11 | DDX11 (UniProt Q96FC9) | 0.019 | -0.041 | 0.087 | 0.005 | 0.029 | 0.034 | 0.215 | -0.027 | 0.032 | 0.072 | 0.152 | 0.001 | -0.119 | -0.033 | -0.003 | 0.022 | 0.09 | -0.316 | -0.02 | 0.023
12 | DSN1 (UniProt Q9H410) | 0.07 | 0.042 | -0.002 | 0.024 | -0.019 | -0.009 | -0.018 | 0.006 | 0.004 | -0.091 | -0.143 | -0.038 | -0.041 | -0.131 | -0.055 | -0.106 | 0.004 | -0.037 | -0.036 | -0.045
13 | EIF3J isoform 2 (UniProt O75822) | 0.094 | -0.093 | 0.029 | 0.005 | 0.14 | -0.042 | – | -0.138 | 0.143 | 0 | 0.052 | 0.014 | -0.071 | – | -0.05 | 0.036 | – | -0.018 | 0.046 | 0.107
14 | DTNBP1 (UniProt Q96EV8) | 0.016 | 0.028 | 0.038 | 0.03 | 0.028 | -0.038 | -0.043 | -0.043 | -0.009 | 0.002 | 0.069 | -0.025 | 0.038 | -0.136 | -0.058 | -0.009 | -0.029 | -0.044 | -0.01 | 0.092
15 | ELAC1 (UniProt Q9H777) | 0.035 | -0.068 | 0.04 | -0.061 | 0.041 | – | – | -0.021 | – | – | 0.028 | – | 0.027 | – | 0.027 | 0.116 | – | -0.129 | -0.01 | –
16 | EIF4A1 (UniProt P60842) | 0.036 | 0.049 | 0.047 | -0.023 | 0.016 | -0.021 | 0.007 | 0.035 | -0.039 | 0.054 | -0.008 | -0.022 | -0.131 | 0.026 | -0.151 | -0.124 | -0.001 | 0.016 | -0.011 | 0.017
17 | DOCK8 (UniProt Q8NF50) | 0.259 | 0.001 | 0.182 | 0.04 | -0.092 | -0.021 | -0.046 | 0.059 | -0.076 | -0.071 | 0.047 | 0.015 | 0.029 | 0.105 | -0.198 | 0.152 | 0.274 | 0.059 | 0.064 | -0.121
